Records with an inconclusive call do not appear. The source made the active and inactive calls. Calls come from the whole dose curve; as a rule, active = well fitted cell-killing curve with a large enough effect; inconclusive = small, poorly fitted or top-dose-only effect, or effect the other way; inactive = no such curve, though single readings can be large or run the other way.

The values that follow come from PubChem BioAssay (NCATS).

A short description of assay [1]: Viability qHTS for spleen associated tyrosine kinase inhibitor (SYKi) naive MV4-11 cells (AID 1963823). Note: nearly all actives have a fitted effect of over 40% in size. Summed up: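 Compounds were dispensed acoustically onto plates, MV4-11 cells (SYKi-naive) added at 500 per well, and plates incubated 72 hr at 37 C. CellTiter-Glo was added and luminescence measured after 10 min.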
(qHTS replaces the single test concentration by a dilution series.)

Assay [2] in a line: Viability qHTS for spleen associated tyrosine kinase inhibitor (SYKi) drug resistant MV4-11 cells (AID 1963824). Note: nearly all actives have a fitted effect of over 35% in size. Summed up:
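SYK inhibitor-resistant MV4-11 AML cells, 500 per well, added to predispensed compounds and incubated 72 hr at 37 C, 5% CO2. Viability measured by CellTiter-Glo luminescence after 10 min at room temperature.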
Potency is the fitted concentration of half-maximal effect.

For the molecule `CC1(C)C(O)CCC2(C)C1C(O)C=C1COC(=O)C12O` (stereo not given), the Potency result in assay [1] and in assay [2] was “inactive” in each case.

As for `CCC(=O)OCC(=O)[C@@]1(OC(=O)CC)[C@@H](C)C[C@H]2[C@@H]3CCC4=CC(=O)C=C[C@]4(C)[C@@]3(F)[C@@H](O)C[C@@]21C`, the figures for the Potency in assay [1] and in assay [2] were 18.4 µM (active) and 20.6 µM (active), respectively.

Regarding `COc1c(C)c(OCC(O)C(C)(C)O)cc2c1CNC2=O` (stereo not given), the Potency entry in assay [1] and in assay [2] was “inactive” in each case.

Turning to `COC(=O)C1=COC(O[C@@H]2O[C@H](CO[C@@H]3O[C@H](COC(=O)/C=C\c4ccc(O)cc4)[C@@H](O)[C@H](O)[C@H]3O)[C@@H](O)[C@H](O)[C@H]2O)C2C(CO)=CCC12` (stereo not given in full), the Potency result in assay [1] and in assay [2] was “inactive” each time.

Take `COc1c2c(c(C)c3c1C(=O)OC3)OC1(C)CC(O)C34OC(OC)(CCC3(C)C1C2)OC4(C)CO` (stereo not given): the Potency result in assay [1] and in assay [2] was “inactive” in each case.

In the case of `CC1=C(C(=O)O)/C(=C\CO[C@@H]2O[C@H](CO)[C@@H](O)[C@H](O)[C@H]2O)C(OC(=O)/C=C\c2ccc(O)cc2)C1` (stereo not given in full), the Potency result in assay [1] and in assay [2] was “inactive” in each case.

Consider `CN(Cc1cccs1)c1ncnc2ccc(-c3ccc4c(c3)OCO4)cc12`, for which the Potency in assay [1] and in assay [2] was 11.6 µM (active) each time.

Turning to `O=C(c1ccc(-c2ccc(Cl)cc2)o1)N(Cc1ccccn1)c1ccc(N2CCNCC2)cc1`, the Potency in assay [1] is 13 µM (active); in assay [2], 9.2 µM (active).

For the molecule `CC(=O)O[C@@H]1[C@@H](OC(=O)/C=C/c2ccccc2)[C@@H](OC(C)=O)[C@H](O[C@H]2[C@@H]3C=CO[C@@H](O[C@@H]4O[C@H](CO)[C@@H](O)[C@H](O)[C@H]4O)[C@@H]3[C@@]3(CO)O[C@@H]23)O[C@H]1C`, the Potency entry in assay [1] and in assay [2] was “inactive” throughout.

For `CSc1ccc2c(c1)C(N1CCN(C)CC1)Cc1ccccc1S2` (stereo not given), the Potency was 11.9 µM (active) in assay [1] and 26.6 µM (active) in assay [2].

On to `C=C1[C@@H]2CC[C@@]3(C)[C@H](c4ccoc4)OC(=O)C[C@]13O[C@H]1CC(=O)C(C)(C)[C@H](CC(=O)OC)[C@]12C`, for which the Potency result in assay [1] and in assay [2] was “inactive” each time.

In the case of `Nc1ccc(S(=O)(=O)Nc2nccs2)cc1`, the Potency entry in assay [1] and in assay [2] was “inactive” in each case.

In the case of `O=C(/C=C/c1ccc(O)c(O)c1)O[C@H]1[C@@H]2C=CO[C@@H](O[C@@H]3O[C@H](CO)[C@@H](O)[C@H](O)[C@H]3O)[C@@H]2[C@@]2(CO)O[C@@H]12`, the Potency result in assay [1] and in assay [2] was “inactive” in each case.

As to `CN1CCN(S(=O)(=O)c2ccc(-c3cnc(N)c(C(=O)Nc4cccnc4)n3)cc2)CC1`, the Potency in assay [1] is 0.893 µM (active); in assay [2] it was 0.796 µM (active).

For the molecule `O=C1O[C@H](C(O)CO)C(=O)C1=O` (stereo not given in full), the Potency result in assay [1] and in assay [2] was “inactive” throughout.

As to `Cc1ccc(-c2c(-c3nn(C)c4ncnc(N5CCC(N6CCCCC6)C5)c34)cnn2C)cc1` (stereo not given), the Potency in assay [1] was 16.4 µM (active). Moreover, in assay [2], the Potency entry is “inactive”.

Consider `Nc1nc(OC(c2ccc(-c3cccc(F)c3)cc2)C(F)(F)F)cc(-c2ccc(C[C@H](N)C(=O)O)cc2)n1` (stereo not given in full), for which the Potency in assay [1] and in assay [2] was 18.6 µM (active) in each case.

For `CC1COC(Nc2ccc3ncnc(Nc4ccc(OCc5nccs5)c(Cl)c4)c3c2)=N1` (stereo not given), the Potency in assay [1] and in assay [2] was 9.2 µM (active) each time.

Take `CC(=O)c1ccc(O[C@@H]2OC[C@@H](O)[C@H](O)[C@H]2O[C@]2(CO)O[C@H](CO)[C@@H](O)[C@@H]2O)c(O)c1`: the Potency result in assay [1] and in assay [2] was “inactive” in each case.

`CCOC(=O)c1cnn(-c2ccccc2)c1NC(=O)c1cc2nc(-c3ccco3)cc(C(F)(F)Cl)n2n1`: the Potency entry in assay [1] and in assay [2] was “inactive” each time.

As to `CC(=O)NC(Cc1ccccc1)C(=O)NC(C(=O)O)C(C)C` (stereo not given), the Potency result in assay [1] and in assay [2] was “inactive” each time.

Consider `CC1(C)CC2C(C1)C(C)(O)C13CC1(COC3=O)C2O` (stereo not given), for which the Potency result in assay [1] and in assay [2] was “inactive” in each case.

As for `Cc1cc(O)c(C(C)C)cc1O[C@@H]1O[C@H](CO)[C@@H](O)[C@H](O)[C@H]1O`, the Potency entry in assay [1] and in assay [2] was “inactive” in each case.

`CCOc1nc2c(N)ncnc2n1CC`: the Potency result in assay [1] and in assay [2] was “inactive” each time.

For `NC(=O)c1ccc(OCC2NC(=O)C3CCCN3C2=O)cc1` (stereo not given), the Potency result in assay [1] and in assay [2] was “inactive” each time.

Turning to `COC(=O)N/N=C/c1c[n+]([O-])c2ccccc2[n+]1[O-]`, the Potency entry in assay [1] and in assay [2] was “inactive” throughout.

For the molecule `C=C(C)C(=O)OC1[C@@H]2C(=C)C(=O)O[C@@H]2C[C@@H](C)[C@@H]2C=CC(=O)[C@@]12C` (stereo not given in full), the Potency is 2.27 µM (active) in assay [1] and 2.86 µM (active) in assay [2].

In the case of `CN1CCN(C(=O)CN[C@@H]2C[C@H]2c2ccc(OCc3ccccc3)cc2)CC1`, the Potency in assay [1] and in assay [2] was 25.9 µM (active) throughout.

As for `O=C(CCCCc1ccc2ccccc2c1)C(F)(F)F`, the Potency result in assay [1] and in assay [2] was “inactive” in each case.

`O=C1NC(=O)c2cc(Nc3ccc(F)cc3)c(Nc3ccc(F)cc3)cc21`: the Potency is 2.91 µM (active) in assay [1] and 1.03 µM (active) in assay [2].
